“And” between values parts separate entries of the source, which are not always exact repeats. Equal values may be shown once. In all, about 5,500 compounds went through this assay and about 2,000 (36%) were called active. Roughly 18% stayed inconclusive and do not appear here. Cut-off read from the data, not from the text of the source: active = normalized growth mostly below about 0.91 (no sharp cut-off); inconclusive = no clear call, values can overlap the other calls; inactive = mostly above about 0.92. Some of the results follow.
Assay: chemical genetic growth profiling, strain panel (AID 1159580);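 note: tested at 20 µM; growth read once vehicle control cultures reached saturation at 30 °C; 1 = growth at the plate median or of vehicle wells; lower values mean less growth of the strain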
Conditions: growth OD

Measured: normalized growth

C1CCc2nnnn2CC1
inactive: S. cerevisiae deletion strains, locus YJR075W, strain HOC1, active compounds read low 1.03 and 1.01 | S. cerevisiae deletion strains, locus YKL009W, strain mrt4, active compounds read low 1.03 | S. cerevisiae deletion strains, locus YKL068W, active compounds read low 1.02 | S. cerevisiae deletion strains, locus YKL085W, strain MDH1 (second series), active compounds read low 1 | S. cerevisiae deletion strains, locus YKL085W, strain MDH1, active compounds read low 1 | S. cerevisiae deletion strains, locus YKL160W, strain elf1, active compounds read low 1.01 | S. cerevisiae deletion strains, locus YKL190W, strain CNB1, active compounds read low 1 | S. cerevisiae deletion strains, locus YKR001C, strain vps1, active compounds read low 1.02 | S. cerevisiae deletion strains, locus YKR026C, strain gcn3, active compounds read low 1.01 | S. cerevisiae deletion strains, locus YKR091W, strain srl3, active compounds read low 1 | S. cerevisiae deletion strains, locus YLL001W, strain dnm1, active compounds read low 1 | S. cerevisiae deletion strains, locus YLL026W, active compounds read low 1 | S. cerevisiae deletion strains, locus YLL041C, strain sdh2, active compounds read low 1 | S. cerevisiae deletion strains, locus YLR027C, strain aat2, active compounds read low 1 | S. cerevisiae deletion strains, locus YLR039C, strain RIC1, active compounds read low 1.03 | S. cerevisiae deletion strains, locus YLR058C, strain SHM2, active compounds read low 1.02 | S. cerevisiae deletion strains, locus YLR102C, strain apc9, active compounds read low 1 | S. cerevisiae deletion strains, locus YLR113W, strain HOG1, active compounds read low 0.985 | S. cerevisiae deletion strains, locus YLR221C, strain rsa3, active compounds read low 1.01 | S. cerevisiae deletion strains, locus YLR258W, strain gsy2, active compounds read low 1.01 | S. cerevisiae deletion strains, locus YLR262C, strain YPT6 (second series), active compounds read low 1.02 | S. cerevisiae deletion strains, locus YLR262C, strain YPT6, active compounds read low 1.04 | S. cerevisiae deletion strains, locus YLR268W, strain sec22, active compounds read low 1.05 | S. cerevisiae deletion strains, locus YLR320W, strain mms22, active compounds read low 1.01 | S. cerevisiae deletion strains, locus YLR330W, strain CHS5, active compounds read low 1 | S. cerevisiae deletion strains, locus YLR342W, strain FKS1 (second series), active compounds read low 1.01 | S. cerevisiae deletion strains, locus YLR342W, strain FKS1, active compounds read low 1.01 | S. cerevisiae deletion strains, locus YLR357W, strain rsc2, active compounds read low 0.983 | S. cerevisiae deletion strains, locus YLR370C, strain arc18, active compounds read low 1.01 | S. cerevisiae deletion strains, locus YLR371W, strain rom2, active compounds read low 1.02 | S. cerevisiae deletion strains, locus YLR384C, strain iki3, active compounds read low 0.999 | S. cerevisiae deletion strains, locus YLR418C, strain cdc73, active compounds read low 1.02 | S. cerevisiae deletion strains, locus YML016C, strain PPZ1, active compounds read low 1.01 | S. cerevisiae deletion strains, locus YML032C, strain rad52, active compounds read low 1.03 | S. cerevisiae deletion strains, locus YML120C, strain ndi1, active compounds read low 0.998 | S. cerevisiae deletion strains, locus YML124C, strain tub3, active compounds read low 1.01 | S. cerevisiae deletion strains, locus YMR058W, strain fet3, active compounds read low 1.01 | S. cerevisiae deletion strains, locus YMR078C, strain ctf18, active compounds read low 1.02 | S. cerevisiae deletion strains, locus YMR125W, strain sto1, active compounds read low 1.01 | S. cerevisiae deletion strains, locus YMR129W, active compounds read low 1.01 | S. cerevisiae deletion strains, locus YMR205C, strain PFK2, active compounds read low 1.03 | S. cerevisiae deletion strains, locus YMR223W, strain ubp8, active compounds read low 0.987 | S. cerevisiae deletion strains, locus YMR231W, strain pep5, active compounds read low 1 | S. cerevisiae deletion strains, locus YMR263W, strain SAP30, active compounds read low 1.03 | S. cerevisiae deletion strains, locus YMR307W, strain GAS1, active compounds read low 1.01 | S. cerevisiae deletion strains, locus YNL067W, strain RPL9B, active compounds read low 1.03 | S. cerevisiae deletion strains, locus YNL071W, strain lat1, active compounds read low 0.999 | S. cerevisiae deletion strains, locus YNL128W, strain TEP1, active compounds read low 1.02 | S. cerevisiae deletion strains, locus YNL153C, strain GIM3, active compounds read low 1.02 and 1.14 | S. cerevisiae deletion strains, locus YNL175C, strain NOP13, active compounds read low 1.01 | S. cerevisiae deletion strains, locus YNL183C, strain NPR1, active compounds read low 0.918 | S. cerevisiae deletion strains, locus YNL197C, strain WHI3, active compounds read low 1.01 | S. cerevisiae deletion strains, locus YNL209W, strain ssb2, active compounds read low 1.01 | S. cerevisiae deletion strains, locus YNL224C, strain SQS1, active compounds read low 1.02 | S. cerevisiae deletion strains, locus YNL233W, strain BNI4, active compounds read low 0.982 | S. cerevisiae deletion strains, locus YNL248C, strain rpa49, active compounds read low 0.994 | S. cerevisiae deletion strains, locus YNL250W, strain rad50, active compounds read low 1 | S. cerevisiae deletion strains, locus YNL271C, strain bni1, active compounds read low 1.02 | S. cerevisiae deletion strains, locus YNL298W, strain CLA4, active compounds read low 1.01 | S. cerevisiae deletion strains, locus YNL307C, strain MCK1, active compounds read low 1.01 | S. cerevisiae deletion strains, locus YNL322C, strain KRE1 (second series), active compounds read low 1.01 | S. cerevisiae deletion strains, locus YNL322C, strain KRE1, active compounds read low 1.01 and 1 | S. cerevisiae deletion strains, locus YNR049C, strain mso1, active compounds read low 1.01 | S. cerevisiae deletion strains, locus YNR052C, strain pop2, active compounds read low 1 | S. cerevisiae deletion strains, locus YOL006C, strain TOP1, active compounds read low 1.08 | S. cerevisiae deletion strains, locus YOL012C, strain htz1 0.99 | S. cerevisiae deletion strains, locus YOL147C, strain pex11, active compounds read low 1.01 | S. cerevisiae deletion strains, locus YOR001W, strain rrp6, active compounds read low 1 | S. cerevisiae deletion strains, locus YOR061W, strain CKA2, active compounds read low 1.01 | S. cerevisiae deletion strains, locus YOR069W, strain VPS5, active compounds read low 1.02 | S. cerevisiae deletion strains, locus YOR070C, strain gyp1, active compounds read low 0.999 | S. cerevisiae deletion strains, locus YOR080W, strain dia2, active compounds read low 1 | S. cerevisiae deletion strains, locus YOR083W, strain WHI5 (second series), active compounds read low 1.02 | S. cerevisiae deletion strains, locus YOR083W, strain WHI5, active compounds read low 1.02 | S. cerevisiae deletion strains, locus YOR106W, strain vam3, active compounds read low 1.01 | S. cerevisiae deletion strains, locus YOR136W, strain idh2, active compounds read low 0.992 | S. cerevisiae deletion strains, locus YOR144C, strain elg1, active compounds read low 1.01 | S. cerevisiae deletion strains, locus YOR184W, strain ser1, active compounds read low 1.03 | S. cerevisiae deletion strains, locus YOR231W, strain MKK1, active compounds read low 0.982 | S. cerevisiae deletion strains, locus YOR265W, strain rbl2, active compounds read low 1.02 | S. cerevisiae deletion strains, locus YOR270C, strain vph1, active compounds read low 1.04 | S. cerevisiae deletion strains, locus YOR290C, strain snf2, active compounds read low 1.01 | S. cerevisiae deletion strains, locus YOR316C, strain cot1, active compounds read low 1.01 | S. cerevisiae deletion strains, locus YPL051W, strain arl3, active compounds read low 1.01 | S. cerevisiae deletion strains, locus YPL055C, strain LGE1, active compounds read low 0.977 | S. cerevisiae deletion strains, locus YPL078C, strain atp4, active compounds read low 1.01 | S. cerevisiae deletion strains, locus YPL106C, strain sse1, active compounds read low 1 | S. cerevisiae deletion strains, locus YPL240C, strain hsp82, active compounds read low 1.02 | S. cerevisiae deletion strains, locus YPL241C, strain CIN2, active compounds read low 1 | S. cerevisiae deletion strains, locus YPL256C, strain CLN2, active compounds read low 0.976 | S. cerevisiae deletion strains, locus YPR119W, strain clb2, active compounds read low 1 | S. cerevisiae deletion strains, locus YPR141C, strain kar3, active compounds read low 1 | S. cerevisiae deletion strains, locus YPR163C, strain tif3, active compounds read low 1.02 | S. cerevisiae deletion strains, locus YPR167C, strain met16, active compounds read low 1.01 | S. cerevisiae deletion strains, strain wtn01, active compounds read low 1.02 | S. cerevisiae strains, strain wild type, active compounds read low 1.01

Reference: PubChem BioAssay AID1159580 (chemical genetic matrix, 2015)
